GALC G270D act – raises human GALC G270D mutant activity in cells; 145M-Twi-hGALC-G270D cells (Twitcher mouse brain line with human GALC G270D), HMU-beta-Gal fluorescence, 48 h; Potency, µM (top dose mostly 57.5 µM), usual class: activators; 0.1% of 45,000 active; AID 1159614; further: potency means the concentration at half of the fitted maximal effect; 0% is about no effect; nearly all actives have a fitted effect of over 65% in size
Target sequence (P54803 whole entry G286D): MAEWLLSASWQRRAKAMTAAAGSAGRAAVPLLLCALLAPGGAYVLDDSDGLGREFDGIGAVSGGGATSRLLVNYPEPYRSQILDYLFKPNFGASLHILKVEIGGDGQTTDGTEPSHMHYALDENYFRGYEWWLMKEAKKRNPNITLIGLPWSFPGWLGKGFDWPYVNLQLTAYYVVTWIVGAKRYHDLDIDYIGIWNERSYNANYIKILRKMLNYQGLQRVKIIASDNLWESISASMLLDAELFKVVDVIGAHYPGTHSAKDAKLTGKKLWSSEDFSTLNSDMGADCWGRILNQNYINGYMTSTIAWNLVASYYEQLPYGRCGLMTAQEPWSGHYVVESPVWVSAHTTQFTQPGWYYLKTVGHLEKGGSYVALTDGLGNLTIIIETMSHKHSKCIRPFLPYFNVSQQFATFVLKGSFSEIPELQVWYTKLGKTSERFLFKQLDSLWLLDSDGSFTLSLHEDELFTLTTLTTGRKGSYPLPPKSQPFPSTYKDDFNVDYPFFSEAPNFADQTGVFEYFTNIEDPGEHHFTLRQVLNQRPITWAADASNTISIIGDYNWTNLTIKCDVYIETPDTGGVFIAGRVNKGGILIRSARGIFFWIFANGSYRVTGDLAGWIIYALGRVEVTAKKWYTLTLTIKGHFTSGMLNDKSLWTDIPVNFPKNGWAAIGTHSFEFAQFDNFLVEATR
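Live 145M-Twi cells (Twitcher mouse brain-derived, GALC-null) stably expressing human GALC-G270D, with a wild-type GALC line, were compound-treated. Residual GALC activity was then read as fluorescence from 0.1 mM final HMU-β-gal at pH 5.2; higher signal means activation.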
DRV1 agonist – agonists of human resolvin D1 receptor DRV1 (GPR32); O75388; CHO-K1 GPR32 beta-arrestin PathHunter luminescence, 90 min; zero percent set by DMSO-only wells; activation, % at 76.9 µM; 2.5% of 48,000 active;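 active means activation of at least 60% and not above a set upper limit, about 1 call in 100 departs from these limits; inconclusive means activation of 40% to 60%, or above that upper limit; inactive means activation under 40%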; further: 0% is about no effect
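Step 1: seed CHO-K1 GPR32 beta-arrestin cells, 2,500/well, overnight at 37 °C. Step 2: add compounds, 90 min at 37 °C. Step 3: detection reagent, 1 h ambient, then luminescence.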
B2AR arrestin ag – agonists recruiting beta-arrestin to human beta2-adrenergic receptor; Potency, µM (series often up to 46.1 µM), hits mostly activators; 44,000 tested, under 10 active; HTLA Tango cells, beta-arrestin recruitment, luciferase luminescence, 18 h; P07550;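 further: potency means the concentration at half of the fitted maximal effect; 0% = DMSO and full agonism = EC100 isoproterenol or metaproterenol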
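Tango cells expressing recombinant beta2-AR and beta-arrestin were treated with compounds (up to 46 microM titration) in DMEM with 1% FBS for 18 hr at 37 degrees C. Beta-arrestin recruitment drove tTA-dependent luciferase, read by luminescence; curves were fitted and classed.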
NTMT1 inhibitor – inhibitors of human N-terminal methyltransferase NTMT1 | Q9BV86 | NTMT1 MTase-Glo SAH luminescence, purified enzyme | Potency, µM (doses to about 114 µM), for inactives: at the highest dose activity change, negative = inhibition, most hits filed as inhibitors | 2.5% of 59,000 active | AID 1645870;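 further: potency means the concentration at half of the fitted maximal effect; plate controls were DMSO vehicle for no effect and no enzyme for full effect; nearly all actives have a fitted effect of over 65% in size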
GALK inhibitor – GALK (human) enzyme inhibition; recombinant GALK, Kinase-Glo ATP luminescence, 1 h; 44,000 tested, under 10 active; AID 1347072; Potency, µM (titrated, usually from 57.5 µM), for the others: at the top dose activity, negative = inhibition, hits mostly inhibitors;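 further: plate controls were full GALK reaction for no effect and reaction lacking GALK for full effect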
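Luminescent ATP-depletion readout (Kinase-Glo Plus, 10 min) after 1 h RT reaction of 5 nM GALK, 35 uM ATP, 100 uM galactose, pH 8.0 HEPES buffer. Decreased kinase activity scored as inhibition.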
PTAP-TSG101 blk – TSG101-PTAP interaction inhibition, HIV-1 budding | Fluorescence polarization, FITC-PTAP peptide/Tsg101, 20 min | Potency, µM (doses to about 115 µM), actives largely listed as inhibitors | 44,000 tested, under 10 active | AID 1347069; further: potency means the concentration at half of the fitted maximal effect; 0% is about no effect
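Compounds pinned into 10 uM Tsg101 binding domain, then 50 nM FITC-PTAP peptide added in pH 7.5 HEPES buffer; FP read after 20 min, room temperature. Total S+P intensity flags fluorescent compounds; active cut-off <25 µM, efficacy <60%.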
An asterisk follows results filed as active; i = inactive; u = inconclusive; x = no result shown; ! = repeats disagree; [ ] = another dose, or the depositor's remark. Shown are actives, neighbours in structure and some others; about 3.6% of the full set was active somewhere. Unless noted, the call rests on the fitted dose curve; in most records, active means well fitted curve in the direction sought with a large enough effect; inconclusive means small, poorly fitted or top-dose-only effect, or another doubt; inactive means no such curve, though single readings can be large; an effect the other way counts as inactive or inconclusive.

SMILES	GALC G270D act	DRV1 agonist	B2AR arrestin ag	NTMT1 inhibitor	GALK inhibitor	PTAP-TSG101 blk
CN(C)c1cccc(C(=O)Nc2ccc(-c3nc4ccccc4s3)cc2)c1	i	-4	i	1%	-2%	i
Cc1ccc(C2C=C(c3ccc(Cl)cc3)Nc3nc(NS(=O)(=O)c4ccccc4)nn32)cc1 (stereo not drawn)	i	73*	i	3%	2%	u
COc1ccc(NC(=O)C2CCCN(S(=O)(=O)c3ccc4c(c3)CCCC(=O)N4)C2)cc1OC (stereo not drawn)	i	63*	i	-6%	3%	i
Cc1noc2ncnc(N3CCN(c4cccc(C(F)(F)F)c4)CC3)c12	i	9	u	8%	2%	i
Cc1ccc(Nc2nnc(Cc3ccncc3)c3ccccc23)cc1Br	x	x	x	1%	x	x
CN[C@@H]1C[C@H]2O[C@@](C)([C@@H]1OC)n1c3ccccc3c3c4c(c5c6ccccc6n2c5c31)C(=O)N[C@H]4O	x	x	x	-9%[29.8 µM]	x	x
CC(C)n1ncnc1-c1cn2c(n1)-c1ccc(O[C@@H](C)C(N)=O)cc1OCC2	x	x	x	17%	x	x
O=c1c2ccccc2nc2sc(NS(=O)(=O)c3ccc4c(c3)CCC4)nn12	x	x	x	-21%	x	x
Cc1ccc2onc(CNC(=O)N3CCN(c4cccc(C(F)(F)F)c4)CC3)c2c1	i	10	i	16%	0%	i
COc1cc(NC(=O)c2c(C)nn(-c3ccc(F)cc3)c2-n2cccc2)cc(OC)c1	i	103*	i	u	4%	i
CCN1/C(=C/C=C/c2sc3ccccc3[n+]2CC)Sc2ccccc21	i	-40	x	18µM*	x	x
COc1cc(O)c(C(CC(=O)N2CCC(Cc3ccccc3)CC2)c2ccc(C)cc2)c(OC)c1 (stereo not drawn)	x	x	x	9%[228 µM]	x	x
COC(=O)C(CC1(O)c2ccccc2N2C(=O)C(C)(C)N(O)C21)n1cnc2ccccc2c1=O (stereo not drawn)	x	x	x	12%[29.8 µM]	x	x
CN(C)CCCNc1nc(CN2CCN(C(c3ccc(Cl)cc3)c3ccc(Cl)cc3)CC2)nc2ccccc12	x	x	x	3%[57.5 µM]	x	x
CC(C)C[C@H](N)c1nnc(SCc2ccc(Cl)cc2Cl)o1	i	77*	i	-5%	8%	i
COc1cc([C@@H](CC(=O)O)c2ccc(C)c(CN3C[C@@H](C)Oc4ccccc4S3(=O)=O)c2)cc2nnn(C)c12	x	x	x	-7%[57.5 µM]	x	x
Cc1cccc(N2CCN(C(=O)C3CCN(S(=O)(=O)c4c(C)noc4C)CC3)CC2C)c1 (stereo not drawn)	i	108*	i	11%	3%	i
CCCNC(=O)c1ccc2c(c1)sc1nc(-c3ccc(C)cc3)cn12	i	-4	i	14%	-12%	i
Fc1ccccc1N1CCN(c2ncnc3c2nc2n3CCCCC2)CC1	i	44	i	-10%	1%	i
Cc1ccc(-n2c(=O)ccc(=O)n2CC(=O)N(C)C(C)c2ccco2)cc1 (stereo not drawn)	x	x	x	17%	x	x
COc1ccc(CCNC(=O)Cn2nc(-c3ccc(C)cc3)ccc2=O)cc1OC	x	x	x	-5%	x	x
O=C(Cn1nc(-c2ccc(F)cc2)ccc1=O)NCCc1ccccc1	x	x	x	79µM*	x	x
O=C1c2c(O)ccc(O)c2C(=O)c2c(NCCNCCO)ccc(NCCNCCO)c21	i	-34	x	28µM*!	x	x
COc1cccc(C(=O)Nc2nc(-c3nnn(-c4cc(C)ccc4C)c3C)ns2)c1	i	31	i	14%	3%	i
Cc1cccc(/C=C/c2onc(C)c2S(=O)(=O)N2CCC(C(=O)N3CCCCC3)CC2)c1	i	-18	i	5%	1%	i
SMILES	GALC G270D act	DRV1 agonist	B2AR arrestin ag	NTMT1 inhibitor	GALK inhibitor	PTAP-TSG101 blk
O=C(NCCc1ccccc1)c1ccc(Cn2c(SCc3ccccc3F)nc3cccnc32)cc1	i	-23	i	89µM*	1%	i
COc1cc(O)c(C(CC(=O)N2CCN(c3ccc(F)cc3)CC2)c2ccc3c(c2)OCO3)c(OC)c1 (stereo not drawn)	x	x	x	13%	x	x
COc1cc(N2CCC(N3CCN(C)CC3)CC2)ccc1Nc1ncc(Cl)c(Nc2ccccc2S(=O)(=O)C(C)C)n1	x	x	x	25µM*!	x	x
CCOC(=O)c1c(NC(=O)c2cc(Cl)ccc2Cl)sc2c1CCCC2	i	-4	i	6%	0%	i
CCN(CC)CCOc1ccc(/C(=C(\Cl)c2ccccc2)c2ccccc2)cc1	i	91*	x	u	x	x
CCC(=O)Nc1ccc2nc(SCCOc3ccc(C)cc3OC)sc2c1	i	93*	i	u	-8%	i
O=C(Nc1ccc(F)c(Cl)c1)C1CCCN(c2cnccn2)C1 (stereo not drawn)	i	5	i	2%	7%	i
CN(C)c1ccc(C(=C2C=CC(=[N+](C)C)C=C2)c2ccc(N(C)C)cc2)cc1	i	-79	x	20µM*	x	x
O=C(O)C(O)Cc1ccc(O)c(O)c1 (stereo not drawn)	x	x	x	89µM*!	x	x
CC1(C)CC2C3=CCC4C5(C)CCC(OC6OC(C(=O)O)C(O)C(O)C6OC6OC(CO)C(O)C(O)C6OC6OC(CO)C(O)C(O)C6O)C(C)(CO)C5CCC4(C)C3(C)CCC2(C)C(OC2OCC(O)C(OC3OC(CO)C(O)C(O)C3O)C2O)C1O (stereo not drawn)	x	x	x	1%[6.45 µM]	x	x
CC1CCC(=O)CC(O)C(O)CC(=O)O1 (stereo not drawn)	x	x	x	24%[57.5 µM]	x	x
Cc1cc(OI)c(C(C)C)cc1-c1cc(C(C)C)c(OI)cc1C	i	18	x	18µM*	x	x
Cc1ccc(S(=O)(=O)Nc2ccc(Br)cc2C(=O)Nc2nc(-c3ccccc3)cs2)cc1	x	x	x	-15%	x	x
CCn1cc(C(=O)N2CCN(c3cccc(C)c3C)CC2)c2cc(OC)c(OC)cc2c1=O	i	76*	i	-2%	0%	u
O=C(c1ccc(F)cc1)C1CCN(CCn2c(=O)[nH]c3ccccc3c2=O)CC1	i	82*!	x	u	x	x
CCOC(=O)c1ccc(N2C(=O)c3[nH]nc(-c4ccc(OC)cc4)c3C2c2ccccc2Cl)cc1 (stereo not drawn)	i	-6	i	-2%	9%	i
CCC(=O)N1CCc2cc(S(=O)(=O)CCC(=O)NCc3ccc(OC)cc3)ccc21	i	-3	i	17%	0%	i
CCn1c(SCC(=O)Nc2cc(C)ccc2F)nnc1-c1ccccc1O	i	82*	i	-2%	7%	i
O=S(=O)(Nc1ccccc1)c1ccc(NCc2ccc(Br)cc2O)cc1	x	x	x	2%	x	x
COc1ccccc1OCCCSc1nc(-c2ccc(C(C)(C)C)cc2)nc2cc(=O)[nH]n12	x	75*	i	x	-1%	i
CC(C)CCn1c(CN2CCN(C(=O)C(C)C)CC2)nc2c1c(=O)n(C)c(=O)n2C	x	x	x	9%	x	x

Screening data as filed in PubChem.
